PubChem BioAssay AID686979 (National Center for Advancing Translational Sciences (NCATS), 2013)
Out of some 420,000 compounds screened, about 50,000 (12%) were called active. About 26% were inconclusive and are not listed. The entries come from a sample that favours actives as a whole. A number with no mark means an inactive call. Calls follow the shape of the dose curve; as a rule, active = well fitted inhibition curve with a large enough effect; inconclusive = small, poorly fitted or top-dose-only effect; inactive = flat fitted curve, though single readings scatter.

assay: qHTS for Inhibitors of human tyrosyl-DNA phosphodiesterase 1 (TDP1): qHTS in cells in presence of CPT; settings: chicken DT40 Tdp1-/-;hTDP1 cells + 20 nM CPT, ATP luminescence, 48 h; series mostly up to 46.2 µM; activity change, negative = growth inhibition: at the top concentration; also: nearly all actives have a fitted effect of over 55% in size
How it was run: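 Cell growth measured by CellTiter-Glo luminescence after a minimum 48 h, 37 C compound exposure with 20 nM CPT in Tdp1-knockout DT40 cells stably expressing hTDP1, seeded 400/well; qHTS titration format.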
% is scaled to controls: 0 for no effect and ±100 for the full control effect; potency is read from the fitted curve at half-maximal effect.

Row | Compound | activity change, negative = growth inhibition | Potency
1 | CCC(=O)Nc1nnc(S(=O)(=O)N2CCCc3ccccc32)s1 | -15.7% | –
2 | Cc1ccc(NC(=O)COc2ccc(/C=N\NC(=O)c3cccnc3)cc2)cc1C | -5.23% | –
3 | Cc1ccnc(Nc2nc3ccccc3s2)n1 | -17.4% | –
4 | CC(C)(C)C1CCc2c(sc3nc(SCC(N)=O)nc(N)c23)C1 (stereo not drawn) | – | 16.4 µM (active)
5 | C=CCn1c(SCC(=O)c2c(N)n(C)c(=O)n(C)c2=O)nc2sc(CC)cc2c1=O | -8.2% | –
6 | CSc1ccc(CN2CCC2(C)C(=O)NCc2ccccc2Br)cc1 (stereo not drawn) | – | 18.4 µM (active)
7 | OC(c1ccc(Cl)c(F)c1)c1ncc(-c2ccccc2Cl)[nH]1 (stereo not drawn) | -20.4% | –
8 | O=C(NC(=S)Nc1ccc(Br)cc1F)C1CCCCC1 | -24.6% | –
9 | CCCCn1nc(C(=O)OCC(=O)Nc2sccc2C(N)=O)c2ccccc2c1=O | 1.03% | –
10 | O=S(=O)(c1cccc2nonc12)N1CCN(c2cccc(Cl)c2)CC1 | -28.1% | –
11 | CC(C)Oc1ccc(/C=N/NC(=O)c2nnn(-c3nonc3N)c2CN(C)C2CCCCC2)cc1 | -4.96% | –
12 | C/C(=N\Nc1nc(N2CCOCC2)nc(N2CCOCC2)n1)c1ccc([N+](=O)[O-])cc1 | 9.59% | –
13 | COC(=O)[C@]1(C)N[C@H](CN(C)C(=O)c2ccc(C(C)(C)C)cc2)[C@@H]2C(=O)N(C)C(=O)[C@@H]21 | -7.64% | –
14 | O=C(COC(=O)COc1cccc(F)c1)NCC1CCCCC1 | -5.73% | –
15 | O=C(CN1CCOCC1)N1CCCc2c1c(=O)oc1ccc(OCc3ccccc3)cc21 | – | 18.4 µM (active)
16 | COc1cccc2cc(-c3nc(Cl)c4c5c(sc4n3)CC(C)CC5)c(=O)oc12 (stereo not drawn) | 7.42% | –
17 | CN(CC(=O)Nc1ccc(C(N)=O)cc1)S(=O)(=O)c1ccc2c(c1)OCCO2 | -20.2% | –
18 | Cc1ccc(NC(=O)COC(=O)C2C3CC4OC(=O)C2C4C3)cc1Cl (stereo not drawn) | -23.4% | –
19 | CCOc1ccc(NC(=O)C(CC(C)C)N2Cc3ccccc3C2=O)cc1 (stereo not drawn) | -20.7% | –
20 | NS(=O)(=O)c1ccccc1NC(=O)c1c(O)c2ccccc2[nH]c1=O | -1.4% | –
21 | CCOC(=O)C1CCCN(C(=O)Cn2ncc3c(C)n(Cc4ccc(F)cc4)c(C)c3c2=O)C1 (stereo not drawn) | – | 14.6 µM (active)
22 | CCOC(=O)C(C(=O)c1ccccc1)C(c1ccccc1)c1nccc2ccccc12 (stereo not drawn) | – | 20.6 µM (active)
23 | CCc1ccccc1NC(=O)CN(C)S(=O)(=O)c1ccc2c(c1)c(=O)n(C)c(=O)n2C | -12.8% | –
24 | O=C(NCC1CCCO1)c1cc2c([nH]c3ccccc32)c(-c2ccc(F)cc2)n1 (stereo not drawn) | – | 2.06 µM (active)
25 | CCN(CC)C(=O)C1=C(C)N(Cc2ccc(F)cc2)C(=O)C(CC(=O)NC2CCCC2)C1 (stereo not drawn) | -16.9% | –
26 | CC(=O)Nc1ccc(NC(=O)C(C)n2c3ccccc3c3nc(=O)cc(C)n32)cc1 (stereo not drawn) | -1.13% | –
27 | CSc1ccc(/C=C2\NC(=O)NC2=O)cc1 | -13.4% | –

Row | Compound | activity change, negative = growth inhibition | Potency
28 | CS(=O)(=O)N1CCCCC1c1cc(C(=O)NCc2ccccc2)no1 (stereo not drawn) | 15.2% | –
29 | CC1=C(c2ccc(C)cc2)S(=O)(=O)NC1=NCCCN1CCN(c2cc(C)ccc2C)CC1 | – | 4.61 µM (active)
30 | COC(=O)c1cccc(NC(=O)CSc2nc(C)cc(=O)[nH]2)c1 | -4.36% | –
31 | CCCNC(=O)c1cc(C2CCCCN2C(=O)OC)on1 (stereo not drawn) | -14.1% | –
32 | COc1ccccc1CNC(=O)COC(=O)CNS(=O)(=O)c1ccc(NC(C)=O)cc1 | 8.96% | –
33 | COC(=O)[C@H](Cc1ccccc1)NC(=O)Nc1ccc(OC)cc1 | -1.58% | –
34 | CCOC(=O)c1ccccc1N1C(=O)C2Sc3[nH]c(=O)sc3C(/C=C/c3ccccc3)C2C1=O (stereo not drawn) | – | 18.4 µM (active)
35 | CCOC(=O)c1ccc(NC(=O)Cn2nnc(-c3ccc(C)cc3)n2)cc1 | -29% | –
36 | Cc1cnc(NC(=O)Cn2cnc3c2c(=O)n(C)c(=O)n3C)s1 | 7.56% | –
37 | CCc1cccc(CC)c1NC(=O)Cn1c(=O)c(-c2cc(C)ccc2NC(C)=O)nc2ccccc21 | 0.437% | –
38 | Cc1ccc(NC(=O)C(C)OC(=O)C2CC3CCCC(C2)C3=O)cc1S(=O)(=O)N1CCOCC1 (stereo not drawn) | 5.1% | –
39 | O=CN1CCN(C(=O)c2ccc3c(c2)OCO3)CC1 | -4.43% | –
40 | CCOC(=O)c1c(NC(=O)NC(C)(C)C)sc2c1CCN(C)C2 | 12.6% | –
41 | O=C(NCc1ccncc1)c1ccc(NS(=O)(=O)c2cccc([N+](=O)[O-])c2)cc1 | -13% | –
42 | Cc1c(CCOC(=O)CC23CC4CC(CC(C)(C4)C2)C3)sc[n+]1Cc1ccc([N+](=O)[O-])cc1 | – | 18.4 µM (active)
43 | CC(C)(C)SCCSC1=CC(=O)CC(c2ccccc2)C1 (stereo not drawn) | -1.27% | –
44 | COc1ccc(C(=O)NN(C)c2nc(-c3ccccc3)cc(C)c2S(C)(=O)=O)cc1 | – | 16.4 µM (active)
45 | CCOC(=O)N1CCN(C(=O)C2CCN(S(=O)(=O)c3cc(Cl)ccc3OCC)CC2)CC1 | -3.7% | –
46 | CCN(CC)CCNCC(=O)Nc1ccc(Oc2ccccc2)cc1 | -18.7% | –
47 | Cc1cc(-c2ccnc(-n3ncc(C(=O)NCCc4ccncc4)c3C)n2)c(C)s1 | -1.95% [at 9.04 µM] | –
48 | C[C@H](CO)N1C[C@H](C)[C@@H](CN(C)S(=O)(=O)c2ccc(Oc3ccccc3)cc2)OCc2cn(nn2)CCCC1=O | -16.1% | –
49 | Cc1ccc2c(C)nc(N3CCCC(C(=O)NC(C)(C)CO)C3)nc2c1 (stereo not drawn) | -5.72% [at 9.04 µM] | –
50 | COc1ccc(CCNC(=O)/C(C#N)=C2\N=C(NC(=O)c3cccs3)c3ccccc32)cc1 | – | 10.3 µM (active)
51 | COc1cc(/C=N\NC(=O)CNC(=O)c2cccc([N+](=O)[O-])c2)ccc1O | -1.83% | –
52 | CCOC(=O)[C@H]1[C@H]2COc3ccc(OC)cc3[C@@H]2N2C(=O)c3ccc(F)cc3NC(=O)[C@@]12C | -2.6% | –
53 | CCOc1ccc(S(=O)(=O)N/N=C(\C)c2ccc(Cl)c(Cl)c2Cl)cc1 | 1.94% | –
